Reference: the supplement of paper PMC11732987, “Enantioselective OTUD7B fragment discovery through chemoproteomics screening and high-throughput optimisation” (Communications Chemistry, 2025)

Assays:
Assay in all cases: log2 ratio of Biotin-Ahx-Ub-VS probe labelling (fragment/DMSO); higher = less target engagement (more negative = stronger competition), active = hit call of the paper (q ≤ 0.05, log2 ratio ≤ -1)
Details in all cases: compound concentration: 200 uM; treatment time: 3 h
[1] = target: USP34 (UniProt Q70CQ2)
Summary of the method: (§1)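 Global-median-normalised Spectronaut label-free quantities were compared by unpaired t-test, and values are average log2 ratios of fragment over vehicle. Only proteins with ≥2 unique peptides were used. HEK293T lysate (495 µg per sample) was treated in triplicate with fragment at 200 µM or vehicle for 3 h and then with Biotin-Ahx-Ub-VS at 0.5 µM final for 1 h. Labelled DUBs were then NeutrAvidin-enriched, digested with LysC and trypsin, and run by diaPASEF LC-MS/MS.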

[2] = target: T1, USP36 (UniProt Q9P275)
T1 sequence (whole entry): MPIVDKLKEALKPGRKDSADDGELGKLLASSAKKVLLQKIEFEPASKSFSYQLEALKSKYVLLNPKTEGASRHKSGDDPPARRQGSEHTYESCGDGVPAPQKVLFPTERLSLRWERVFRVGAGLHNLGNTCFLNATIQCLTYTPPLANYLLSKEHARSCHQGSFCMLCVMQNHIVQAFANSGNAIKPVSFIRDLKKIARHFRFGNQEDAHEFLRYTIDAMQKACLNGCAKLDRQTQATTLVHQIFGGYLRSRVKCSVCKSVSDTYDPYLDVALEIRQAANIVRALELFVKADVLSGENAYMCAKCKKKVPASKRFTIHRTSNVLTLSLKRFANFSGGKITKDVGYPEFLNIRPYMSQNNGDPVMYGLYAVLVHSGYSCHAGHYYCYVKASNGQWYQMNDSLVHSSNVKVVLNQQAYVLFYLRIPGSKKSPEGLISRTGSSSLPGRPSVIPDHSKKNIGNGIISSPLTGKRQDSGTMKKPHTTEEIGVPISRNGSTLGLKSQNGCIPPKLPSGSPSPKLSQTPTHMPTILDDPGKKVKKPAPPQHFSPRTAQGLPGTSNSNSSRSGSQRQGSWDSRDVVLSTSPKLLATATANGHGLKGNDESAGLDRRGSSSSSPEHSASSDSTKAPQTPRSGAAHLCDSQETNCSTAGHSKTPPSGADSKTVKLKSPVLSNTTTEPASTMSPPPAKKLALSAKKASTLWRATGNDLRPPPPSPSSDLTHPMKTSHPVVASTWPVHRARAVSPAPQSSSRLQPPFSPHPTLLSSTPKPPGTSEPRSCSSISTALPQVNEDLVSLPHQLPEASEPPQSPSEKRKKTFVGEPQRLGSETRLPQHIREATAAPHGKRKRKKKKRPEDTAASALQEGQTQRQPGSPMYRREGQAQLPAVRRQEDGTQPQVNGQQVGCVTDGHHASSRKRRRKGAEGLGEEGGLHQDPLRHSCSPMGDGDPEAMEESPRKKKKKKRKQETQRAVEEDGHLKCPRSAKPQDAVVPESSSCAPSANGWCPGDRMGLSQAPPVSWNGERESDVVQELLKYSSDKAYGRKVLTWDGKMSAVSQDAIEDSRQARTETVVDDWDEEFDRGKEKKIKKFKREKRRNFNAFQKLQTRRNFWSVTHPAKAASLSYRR
Summary of the method: as §1

[3] = target: T2, USP38 (UniProt Q8NB14)
T2 sequence (whole entry): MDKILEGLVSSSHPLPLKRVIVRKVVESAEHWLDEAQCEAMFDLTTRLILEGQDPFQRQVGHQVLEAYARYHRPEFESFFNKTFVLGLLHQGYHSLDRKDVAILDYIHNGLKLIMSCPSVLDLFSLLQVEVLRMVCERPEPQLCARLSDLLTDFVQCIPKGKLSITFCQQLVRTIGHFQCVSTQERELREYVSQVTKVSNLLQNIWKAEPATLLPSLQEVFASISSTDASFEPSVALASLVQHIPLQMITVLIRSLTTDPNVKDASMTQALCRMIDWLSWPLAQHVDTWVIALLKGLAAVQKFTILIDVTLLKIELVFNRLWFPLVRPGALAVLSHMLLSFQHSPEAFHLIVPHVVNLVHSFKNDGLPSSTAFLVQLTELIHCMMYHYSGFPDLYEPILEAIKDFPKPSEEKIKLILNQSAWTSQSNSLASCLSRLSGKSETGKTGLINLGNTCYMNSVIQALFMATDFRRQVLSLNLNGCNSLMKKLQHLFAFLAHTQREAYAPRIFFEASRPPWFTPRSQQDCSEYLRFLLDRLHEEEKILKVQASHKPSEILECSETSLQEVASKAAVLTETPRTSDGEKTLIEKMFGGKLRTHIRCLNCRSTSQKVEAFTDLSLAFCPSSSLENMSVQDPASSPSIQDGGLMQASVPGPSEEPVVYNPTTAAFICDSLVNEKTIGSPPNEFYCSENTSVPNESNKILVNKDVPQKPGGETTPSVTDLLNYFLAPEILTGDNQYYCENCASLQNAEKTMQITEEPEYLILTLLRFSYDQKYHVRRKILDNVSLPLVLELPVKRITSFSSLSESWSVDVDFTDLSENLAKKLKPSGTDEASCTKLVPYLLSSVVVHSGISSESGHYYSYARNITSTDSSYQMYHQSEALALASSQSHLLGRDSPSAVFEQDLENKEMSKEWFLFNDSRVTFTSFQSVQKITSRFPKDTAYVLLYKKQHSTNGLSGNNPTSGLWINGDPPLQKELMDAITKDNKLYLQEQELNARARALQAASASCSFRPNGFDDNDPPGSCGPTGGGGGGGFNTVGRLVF
Summary of the method: as §1

[4] = target: T3, USP39 (UniProt Q53GS9)
T3 sequence (whole entry): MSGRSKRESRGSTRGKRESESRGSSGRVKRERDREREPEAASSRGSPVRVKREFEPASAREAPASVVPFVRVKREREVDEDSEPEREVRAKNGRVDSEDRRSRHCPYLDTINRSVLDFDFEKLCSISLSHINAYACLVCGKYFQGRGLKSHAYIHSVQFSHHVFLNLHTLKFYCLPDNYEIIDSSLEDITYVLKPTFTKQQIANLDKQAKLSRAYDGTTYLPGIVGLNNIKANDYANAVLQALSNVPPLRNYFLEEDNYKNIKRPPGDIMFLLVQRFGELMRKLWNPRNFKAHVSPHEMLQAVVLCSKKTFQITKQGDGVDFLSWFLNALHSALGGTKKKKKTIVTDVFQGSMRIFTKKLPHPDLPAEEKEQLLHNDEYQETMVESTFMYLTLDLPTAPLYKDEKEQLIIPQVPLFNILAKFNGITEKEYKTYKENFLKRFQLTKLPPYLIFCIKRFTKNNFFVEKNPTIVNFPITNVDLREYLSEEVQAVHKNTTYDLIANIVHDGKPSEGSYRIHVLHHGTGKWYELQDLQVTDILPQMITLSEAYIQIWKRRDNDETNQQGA
Summary of the method: as §1

[5] = target: T4, USP4 (UniProt Q13107)
T4 sequence (whole entry): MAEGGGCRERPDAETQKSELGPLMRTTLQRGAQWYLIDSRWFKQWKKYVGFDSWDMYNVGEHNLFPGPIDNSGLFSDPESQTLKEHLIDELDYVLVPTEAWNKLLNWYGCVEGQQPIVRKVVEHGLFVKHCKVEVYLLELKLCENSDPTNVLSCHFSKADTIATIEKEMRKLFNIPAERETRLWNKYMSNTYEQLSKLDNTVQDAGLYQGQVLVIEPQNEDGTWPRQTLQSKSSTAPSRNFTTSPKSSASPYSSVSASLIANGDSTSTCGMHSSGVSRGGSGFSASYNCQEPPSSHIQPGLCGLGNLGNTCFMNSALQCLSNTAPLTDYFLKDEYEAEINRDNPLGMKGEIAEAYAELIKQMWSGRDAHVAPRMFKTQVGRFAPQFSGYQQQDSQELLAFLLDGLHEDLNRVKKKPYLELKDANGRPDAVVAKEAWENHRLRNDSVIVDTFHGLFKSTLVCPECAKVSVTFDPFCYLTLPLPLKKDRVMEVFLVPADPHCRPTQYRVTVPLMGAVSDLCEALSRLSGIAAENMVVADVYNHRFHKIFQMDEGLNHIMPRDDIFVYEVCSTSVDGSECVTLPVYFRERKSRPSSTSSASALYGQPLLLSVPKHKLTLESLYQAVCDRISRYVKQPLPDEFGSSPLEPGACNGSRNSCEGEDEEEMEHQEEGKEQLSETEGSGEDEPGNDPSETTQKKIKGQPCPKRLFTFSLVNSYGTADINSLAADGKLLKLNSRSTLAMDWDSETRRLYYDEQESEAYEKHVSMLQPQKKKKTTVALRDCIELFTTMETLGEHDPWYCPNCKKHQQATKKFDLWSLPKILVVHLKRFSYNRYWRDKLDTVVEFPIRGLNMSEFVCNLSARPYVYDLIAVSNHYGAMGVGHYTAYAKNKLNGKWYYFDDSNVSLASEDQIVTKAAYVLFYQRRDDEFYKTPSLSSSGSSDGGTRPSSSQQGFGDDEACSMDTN
Summary of the method: as §1

Measured: log2 ratio of Biotin-Ahx-Ub-VS probe labelling

Sequence of USP34 (Q70CQ2 whole entry, the tested form may be a part): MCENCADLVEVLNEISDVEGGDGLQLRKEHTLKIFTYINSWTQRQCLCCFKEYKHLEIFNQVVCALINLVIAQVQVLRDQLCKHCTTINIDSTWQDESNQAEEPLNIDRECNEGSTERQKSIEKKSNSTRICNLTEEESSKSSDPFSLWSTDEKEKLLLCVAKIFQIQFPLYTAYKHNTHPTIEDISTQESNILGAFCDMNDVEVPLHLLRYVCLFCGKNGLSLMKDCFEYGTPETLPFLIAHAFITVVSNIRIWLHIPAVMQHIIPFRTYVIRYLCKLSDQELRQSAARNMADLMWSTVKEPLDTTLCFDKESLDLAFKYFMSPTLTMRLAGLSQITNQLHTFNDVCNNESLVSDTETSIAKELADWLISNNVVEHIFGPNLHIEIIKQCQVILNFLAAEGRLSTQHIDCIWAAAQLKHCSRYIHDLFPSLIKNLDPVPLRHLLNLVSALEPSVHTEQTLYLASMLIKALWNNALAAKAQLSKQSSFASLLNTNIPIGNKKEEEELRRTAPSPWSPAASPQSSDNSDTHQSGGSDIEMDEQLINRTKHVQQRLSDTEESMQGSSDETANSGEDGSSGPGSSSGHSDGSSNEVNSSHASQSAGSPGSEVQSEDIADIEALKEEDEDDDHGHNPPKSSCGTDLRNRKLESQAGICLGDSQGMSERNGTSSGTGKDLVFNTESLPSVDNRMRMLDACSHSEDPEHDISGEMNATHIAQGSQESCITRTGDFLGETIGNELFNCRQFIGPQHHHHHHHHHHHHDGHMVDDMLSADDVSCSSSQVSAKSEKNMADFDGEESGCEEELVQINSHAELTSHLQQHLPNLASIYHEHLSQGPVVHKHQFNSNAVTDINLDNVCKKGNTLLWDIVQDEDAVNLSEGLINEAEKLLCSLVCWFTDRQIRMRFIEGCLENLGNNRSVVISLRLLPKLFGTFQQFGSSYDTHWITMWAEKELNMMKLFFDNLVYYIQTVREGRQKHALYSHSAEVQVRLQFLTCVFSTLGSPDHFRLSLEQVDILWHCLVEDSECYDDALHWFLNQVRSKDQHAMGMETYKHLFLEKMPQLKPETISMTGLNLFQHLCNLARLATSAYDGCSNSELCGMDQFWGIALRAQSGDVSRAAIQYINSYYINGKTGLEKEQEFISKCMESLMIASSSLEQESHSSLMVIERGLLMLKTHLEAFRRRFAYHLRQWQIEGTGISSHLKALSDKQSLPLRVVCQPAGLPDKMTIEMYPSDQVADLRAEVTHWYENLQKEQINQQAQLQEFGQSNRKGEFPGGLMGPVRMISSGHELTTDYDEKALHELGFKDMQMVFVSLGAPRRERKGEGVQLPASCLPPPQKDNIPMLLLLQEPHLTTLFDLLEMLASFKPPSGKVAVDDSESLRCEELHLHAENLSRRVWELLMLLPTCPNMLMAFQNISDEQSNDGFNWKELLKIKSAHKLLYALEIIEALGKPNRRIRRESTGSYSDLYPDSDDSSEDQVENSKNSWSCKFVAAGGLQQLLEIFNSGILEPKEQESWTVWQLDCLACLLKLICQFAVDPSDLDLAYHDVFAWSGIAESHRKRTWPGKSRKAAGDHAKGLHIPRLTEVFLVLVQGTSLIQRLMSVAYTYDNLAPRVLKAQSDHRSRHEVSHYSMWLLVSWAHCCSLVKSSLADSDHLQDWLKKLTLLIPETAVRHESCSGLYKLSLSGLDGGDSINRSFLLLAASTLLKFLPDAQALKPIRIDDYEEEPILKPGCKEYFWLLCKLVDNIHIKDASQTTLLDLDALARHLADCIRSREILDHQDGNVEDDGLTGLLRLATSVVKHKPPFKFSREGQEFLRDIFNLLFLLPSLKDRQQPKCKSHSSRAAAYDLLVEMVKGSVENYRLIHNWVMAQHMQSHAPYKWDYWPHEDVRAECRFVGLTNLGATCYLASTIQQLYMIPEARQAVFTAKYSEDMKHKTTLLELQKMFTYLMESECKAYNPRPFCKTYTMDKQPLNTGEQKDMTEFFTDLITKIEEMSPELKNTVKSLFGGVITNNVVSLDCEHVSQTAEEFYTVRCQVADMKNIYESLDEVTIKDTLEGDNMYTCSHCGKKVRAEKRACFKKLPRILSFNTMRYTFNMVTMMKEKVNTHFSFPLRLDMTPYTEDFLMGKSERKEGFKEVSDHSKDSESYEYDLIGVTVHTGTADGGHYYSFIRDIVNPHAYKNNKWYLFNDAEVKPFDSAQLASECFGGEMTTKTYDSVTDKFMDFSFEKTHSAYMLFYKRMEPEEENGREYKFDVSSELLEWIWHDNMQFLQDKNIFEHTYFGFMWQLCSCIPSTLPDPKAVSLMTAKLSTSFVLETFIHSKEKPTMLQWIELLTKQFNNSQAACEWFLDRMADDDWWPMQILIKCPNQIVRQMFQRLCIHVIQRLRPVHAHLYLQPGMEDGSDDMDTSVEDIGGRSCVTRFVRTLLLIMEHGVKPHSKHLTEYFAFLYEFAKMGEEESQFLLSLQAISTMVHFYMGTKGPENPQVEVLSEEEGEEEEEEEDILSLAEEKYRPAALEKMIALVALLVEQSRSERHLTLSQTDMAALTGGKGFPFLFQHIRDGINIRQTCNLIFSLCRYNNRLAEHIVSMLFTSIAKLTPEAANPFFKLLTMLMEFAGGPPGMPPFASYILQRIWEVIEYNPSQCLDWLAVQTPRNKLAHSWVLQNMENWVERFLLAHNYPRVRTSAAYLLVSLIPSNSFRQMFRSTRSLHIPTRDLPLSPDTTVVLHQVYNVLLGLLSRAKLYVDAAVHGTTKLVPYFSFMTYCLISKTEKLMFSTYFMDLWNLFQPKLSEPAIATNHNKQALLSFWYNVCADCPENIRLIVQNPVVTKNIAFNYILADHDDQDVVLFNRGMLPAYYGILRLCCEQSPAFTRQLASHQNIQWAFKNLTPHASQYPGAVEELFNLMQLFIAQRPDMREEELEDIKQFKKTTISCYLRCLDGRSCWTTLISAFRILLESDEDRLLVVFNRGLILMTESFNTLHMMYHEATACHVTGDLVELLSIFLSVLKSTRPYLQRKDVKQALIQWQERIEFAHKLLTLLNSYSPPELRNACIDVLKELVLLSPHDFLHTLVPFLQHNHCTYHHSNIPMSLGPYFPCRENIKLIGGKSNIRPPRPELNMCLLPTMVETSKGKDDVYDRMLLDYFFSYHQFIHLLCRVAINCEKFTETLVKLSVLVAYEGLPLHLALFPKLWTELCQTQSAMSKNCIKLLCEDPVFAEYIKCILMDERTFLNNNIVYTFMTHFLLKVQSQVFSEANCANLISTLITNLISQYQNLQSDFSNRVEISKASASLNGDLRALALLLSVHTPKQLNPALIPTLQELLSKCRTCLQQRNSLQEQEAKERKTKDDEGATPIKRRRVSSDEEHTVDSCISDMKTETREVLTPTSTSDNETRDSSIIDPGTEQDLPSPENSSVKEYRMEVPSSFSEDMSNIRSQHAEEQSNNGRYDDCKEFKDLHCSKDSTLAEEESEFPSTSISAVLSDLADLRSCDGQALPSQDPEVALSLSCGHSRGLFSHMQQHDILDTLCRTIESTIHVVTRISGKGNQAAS

O=C(CCl)NC1CCC(C(F)(F)F)CC1 (stereo not given)
inactive: [1] -0.186 | [2] -0.0199 | [3] 0.115 | [4] 0.207 | [5] -0.24
